Assay outcomes deposited in PubChem by Sanford-Burnham Center for Chemical Genomics.
Only some compounds are listed: those with a hit (about 3.9% of all), similar ones and a draw of the others.
HIF-2a block – inhibitors of HIF-2a | 786-0 RCC cells HIF-2a reporter, luciferase luminescence, overnight | inhibition, % at 18.8 µM | 0.72% of 360,000 active | AID 624352;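 active = inhibition of the luminescence signal of 40% or more relative to plate controls, in a single-dose primary screen at 18.75 µM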
Peg3 prom inh – reduces Peg3 promoter-driven luciferase expression in HeLa; 1.7% of 360,000 active; HeLa PEG-Prom luciferase reporter, luminescence, overnight; inhibition, % at 20 µM;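 active = inhibition of at least 50% at 20 µM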
TWEAK Fn14 block – inhibitors of TWEAK-Fn14 interaction signaling; 2% of 360,000 active; AID 1159606; TWEAK-stimulated Fn14 reporter cells, luciferase luminescence, 8 h; inhibition, % at 10 µM; in the data active = inhibition above about 50%
CF NFkB inh – inhibitors of cystic fibrosis induced NF-kB | KKLEB NF-kB-GFP reporter, PAF-induced, GFP fluorescence overnight | 0.86% of 360,000 active | inhibition, % at 5 µM | AID 588850;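 active = at least 50% inhibition at 5 µM, scaled per plate between neutral and stimulator controls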;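 note: PAF is a Pseudomonas aeruginosa culture filtrate used as stimulus; plate controls were PAF-stimulated DMSO wells for no effect and unstimulated DMSO wells for full effect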
TROY signal inh – inhibitors of TROY-dependent NF-kB signaling | Q293 LMP1-TROYcd NF-kB luciferase reporter, 4 h | inhibition, % at 10 µM | 0.98% of 360,000 active | AID 1347056;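 active = compounds whose plate-normalised and pattern-corrected inhibition of the luciferase reporter signal at the single screening dose is 50% or more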
KKLEB tox – reduces viability of KKLEB cystic fibrosis airway cells; activity change (cytotoxicity), % at 5 µM; AID 602141; KKLEB CF airway cells viability, ATPlite luminescence, overnight; active compounds read low; cells stimulated with P. aeruginosa culture filtrate; 0.36% of 360,000 active;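 active = corrected activity change at or below -50% at 5 µM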
Starred values were filed as active, the others as inactive; . = no result given.

SMILES	HIF-2a block	Peg3 prom inh	TWEAK Fn14 block	CF NFkB inh	TROY signal inh	KKLEB tox
OC(c1cccc(Cl)c1)(c1cccc(Cl)c1)C1CN2CCC1CC2 (stereo not drawn)	11.3	96.4*	8.9	17.5	-2.9	-10.3
CCc1ccc(NC2=NCCCS2)cc1	-59.3	-63.7	-8.8	4.7	-20.0	6.3
COC(=O)C1=C(c2ccc(OCc3ccccc3)cc2)C[C@@H]2CC[C@H]1N2C	-3.3	12.8	31.4	9.2	56.9*	-7.9
CN(C)c1ccc(/C=C/C=C2/C(=O)NC(=O)N(c3ccccc3)C2=O)cc1	3.3	103.3*	92.2*	70.5*	4.8	-27.1
COc1ccc(-n2nnnc2C(c2ccccc2)N2CCC(n3c(=O)[nH]c4ccccc43)CC2)cc1 (stereo not drawn)	-23.7	64.3*	43.3	81.4*	23.5	-70.1*
CC(C)C(NC(=O)C(C(C)C)N(C)C)C(=O)N(C)C(C(=O)N1CCCC1C(=O)N1CCCC1C(=O)NCc1ccccc1)C(C)C (stereo not drawn)	31.3	-3.5	4.7	64.1*	16.9	-42.2
C[C@@H]([C@@H](O)c1ccccc1)N(C)C(=O)Cc1ccccc1	13.4	3.2	8.4	-19.3	-25.2	13.1
COc1cc(OC)c(OC)cc1CN1CCN(C(=O)Cc2ccccc2)CC1	17.6	8.0	96.6*	-2.1	5.4	-11.9
O=C(CCc1ccccc1)N1C[C@H]2C[C@@H](C1)c1cccc(=O)n1C2	8.2	14.0	6.9	7.8	-14.1	-2.8
CCOc1ccc(C(C)=O)cc1Cn1ccsc1=N	17.6	0.8	-3.5	-3.9	-10.9	-19.7
Cc1cccc(-c2nc3ccc(C(=O)N4CCC5(CC4)OCCO5)cc3nc2-c2cccc(C)c2)c1	8.7	56.3*	-9.0	18.2	8.3	-5.8
CC(C)n1cc(C(=O)N(CC(=O)NC(C)(C)C)Cc2ccccc2)cn1	23.8	24.6	3.4	-3.3	-13.3	3.1
COc1cc(C(=S)N2CCOCC2)cc(OC)c1OC(=O)Cc1ccccc1	6.9	-6.3	-29.4	-16.1	7.3	5.4
CC(=NNC(=S)N1CC2CCC(CC2)C1)c1nccs1	-251.4	-31.0	17.5	67.1*	-4.3	-26.4
COCCCn1c(-c2ccc(OC)cc2)cc(C(=O)NC2CCCCCCC2)c1C	20.7	2.8	64.2*	20.5	8.8	-5.8
CC1=C(C/C(C)=C/c2ccccc2)/C(=C/CO)[C@H](O)[C@](C)(O)C12CC2	2.8	12.9	17.9	7.0	-1.4	1.2
Cc1cc(OCC(=O)N2CCC(C(N)=O)CC2)c2c3c(c(=O)oc2c1)CCCC3	-16.2	16.2	90.8*	-15.0	5.4	-7.0
O=c1[nH]c(=S)[nH]c(O)c1N=Nc1ccc(S(=O)(=O)N2CCc3ccccc32)cc1	18.8	26.2	8.6	56.2*	1.0	-26.5
COc1cc(OC)c(OC)cc1/C=C1\C(=O)NC(=O)N(Cc2ccccc2)C1=O	17.3	-4.1	7.9	13.7	55.2*	-0.2
CCCCn1nnnc1C(C1CC1)N1CCC(n2c(=O)[nH]c3ccccc32)CC1 (stereo not drawn)	-9.6	43.6	-2.9	6.8	7.2	-5.1
O=C(/C=C/c1ccc2c(c1)OCO2)c1c(O)n(CCC2=CCCCC2)c(=O)[nH]c1=O	19.2	20.7	51.4*	-22.0	19.0	-3.2
Cc1cc(OC(C)C(=O)NCc2cccnc2)c2c3c(c(=O)oc2c1)CCC3 (stereo not drawn)	-8.3	23.4	-9.6	-5.6	1.1	-3.5
C=CCN1C(=O)/C(=C/c2cccs2)C(=O)NC1=S	42.7*	51.1*	4.8	-24.4	11.0	-4.0
O=c1[nH]c2ccccc2n1C1CCN(C(c2cccs2)c2nnnn2-c2ccc3c(c2)OCCO3)CC1 (stereo not drawn)	-35.7	76.6*	49.1	87.1*	27.1	-79.4*
COC(=O)C1=C(c2ccccc2OCc2ccccc2)C[C@@H]2CC[C@H]1N2C	1.7	-17.7	-13.7	-14.3	-9.3	7.1
COc1cccc(NP(=O)(Oc2ccc(Cl)cc2)Oc2ccc(Cl)cc2)c1	12.6	-27.0	10.1	-4.2	17.7	-5.3
N=Cc1c(O)n(-c2ccc(C34CC5CC(CC(C5)C3)C4)cc2)c(=O)[nH]c1=O	-11.8	-26.0	67.5*	15.6	53.5*	-10.9
O=c1[nH]c2ccccc2n1C1CCN(C(c2cccc3ccccc23)c2nnnn2-c2ccc3c(c2)OCCO3)CC1 (stereo not drawn)	-18.8	70.7*	45.8	84.5*	24.1	-85.3*
CCOc1ccccc1CN1CCCC(C(=O)c2cc(F)ccc2F)C1 (stereo not drawn)	17.3	-9.3	8.7	-4.8	6.5	2.0
C=C1C(=O)O[C@H]2[C@H]1[C@H](OC(=O)CC(=O)O[C@@H]1C[C@@H](C)[C@@H]3C=CC(=O)[C@@]3(C)[C@H]3OC(=O)C(=C)[C@H]13)C[C@@H](C)[C@H]1C=CC(=O)[C@]12C	-3.0	22.4	17.5	46.6	-15.3	-8.0
